Compounds with a hit are over-represented: about 1.2% of the library has one in this group of screens.
Avidin fluor = green autofluorescence of compounds with avidin beads – biophysical, 488/530 nm, flow cytometry, artefact control, profiling panel. compound fluorescence 488/530 nm; active compounds read high. fluorescence (KMESF) at 10 µM. actives 0.38% (n = 220,000); in the data active means fluorescence above about 47
RGS16-Gao HTS = modulators of RGS16 binding to Galphao, primary screen, biochemical, human proteins, multiplexed bead flow cytometry; bead-based flow cytometry RGS16-Galphao binding, fluorescence; actives lie on both sides; AID 1441, 2008; actives 0.38% (n = 220,000); Regulator of G-protein signaling 16 (Homo sapiens) + Guanine nucleotide-binding protein …; binding response (% of control), % at 10 µM;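 further: Galphao activated by GDP with aluminum fluoride before binding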
RGS8-Gao = RGS8-Galphao binding modulators, primary screen, biochemical, multiplexed bead flow cytometry; Guanine nucleotide-binding protein G(o) subunit alpha (Homo sapiens), P09471; actives lie on both sides; response (percent of control binding), % at 10 µM; actives 0.34% (n = 220,000); in the data active means response below about 60% or above about 140%; inactive means in between;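 further: Galphao activated as the GDP aluminium fluoride complex binding bead-coupled RGS8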
GSH fluor = compound fluorescence on glutathione beads, profiling panel, artefact control, biophysical, 488/530 nm, flow cytometry | GSH beads flow cytometry, compound fluorescence 488/530 nm; active compounds read high | fluorescence (KMESF) at 10 µM | actives 0.25% (n = 190,000) | AID 1776, 2009; in the data active means fluorescence above about 89;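 further: glutathione beads carrying GST-tagged Bcl family fusion proteins plus one bare bead set; values are compound well signal with DMSO vehicle wells as background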
RGS7-Gao = RGS7-Galphao binding modulators, primary screen, biochemical, multiplexed bead flow cytometry; actives 0.35% (n = 220,000); binding response (% of control), % at 10 µM; actives lie on both sides; in the data active means binding response below about 49% or above about 150%; inconclusive means no clear call, values can overlap the other calls; inactive means in between;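 further: fluorescent Galphao held in activated GDP-AlF4 state binding bead-coupled RGS7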
RGS4-Gao reg = modulators of RGS4 binding to Galphao, primary screen, biochemical, multiplexed bead flow cytometry | Guanine nucleotide-binding protein G(o) subunit alpha (Homo sapiens), P09471 | actives lie on both sides | binding response (% of control), % at 10 µM | actives 0.33% (n = 220,000) | AID 1415, 2008; in the data active means binding response below about 49% or above about 150%; inactive means in between;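 further: fluorescent Galphao activated with aluminum fluoride binding bead-coupled RGS4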
RGS4-Gao HTS = modulators of RGS–Galpha-o binding, primary screen, biochemical, multiplexed beads, flow cytometry, RGS4/7/8/16/19; shares compounds with RGS16-Gao HTS; multiplexed bead flow cytometry; RGS4–Galpha-o binding response, % at 10 µM; actives 99% (n = 1,600);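 further: fluorescently labeled Galpha-o bound to GDP with aluminium fluoride binding biotinylated RGS beads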
Target sequence (P09471 whole entry, looked up): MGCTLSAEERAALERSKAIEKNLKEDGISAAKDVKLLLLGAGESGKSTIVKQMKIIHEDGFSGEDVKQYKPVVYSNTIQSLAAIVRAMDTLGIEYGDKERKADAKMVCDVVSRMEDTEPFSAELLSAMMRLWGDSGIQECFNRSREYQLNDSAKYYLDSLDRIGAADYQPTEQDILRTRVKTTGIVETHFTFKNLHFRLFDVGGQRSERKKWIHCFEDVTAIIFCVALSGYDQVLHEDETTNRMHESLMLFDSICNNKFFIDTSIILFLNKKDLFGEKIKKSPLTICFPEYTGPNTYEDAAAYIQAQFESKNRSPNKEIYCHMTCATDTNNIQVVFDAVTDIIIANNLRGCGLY
Target sequence (P49798 whole entry, looked up): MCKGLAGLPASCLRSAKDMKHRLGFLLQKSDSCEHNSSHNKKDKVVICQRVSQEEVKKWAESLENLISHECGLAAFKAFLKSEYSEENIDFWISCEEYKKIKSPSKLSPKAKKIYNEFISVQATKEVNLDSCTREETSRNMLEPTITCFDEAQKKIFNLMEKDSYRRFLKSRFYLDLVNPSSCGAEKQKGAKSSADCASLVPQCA
Avidin counter = disruption of biotin probe capture by avidin, counter-screen for RGS protein interaction modulators, biochemical, flow cytometry, bead-based; shares compounds with RGS16-Gao HTS; streptavidin beads, fluorescein-biotin binding; inhibition, % at 10 µM; 1,700 tested, under 10 active;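 active means inhibition above 50%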;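 further: median green fluorescence of gated singlet beads compared with DMSO control wells; 0% = DMSO wells and 100% = complete loss of bead fluorescence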
RGS8-Gao confirm = RGS8-Galphao binding modulators, confirmation, biochemical, multiplexed bead flow cytometry, single concentration | shares compounds with RGS16-Gao HTS | bead-based flow cytometry RGS8-Galphao binding, fluorescence; actives lie on both sides | binding response (% of control), % at 10 µM | actives 3% (n = 1,700) | AID 1836, 2009; in the data active means binding response below about 72% or above about 130%; inactive means in between;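 further: Galphao activated as GDP AlF4 complex before binding bead RGS8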
RGS7-Gao single = RGS7-Galphao binding modulators, confirmation, biochemical, multiplexed bead flow cytometry, single concentration; bead-based flow cytometry RGS7-Galphao binding; actives lie on both sides; actives 7.8% (n = 1,700); response (percent of control binding), % at 10 µM; shares compounds with RGS16-Gao HTS; in the data active means response below about 75% or above about 130%; inactive means in between;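 further: fluorescent Galphao activated with GDP and aluminum fluoride binding bead-coupled RGS7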
RGS16-Gao single = modulators of RGS16-Galphao protein binding, confirmation, biochemical, single concentration, multiplexed bead flow cytometry; shares compounds with RGS16-Gao HTS; bead-based flow cytometry; actives lie on both sides; actives 4% (n = 1,700); response (% of control binding), % at 10 µM; in the data active means response below about 74% or above about 130%; inactive means in between;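 further: Galphao activated as the GDP aluminium fluoride complex binding bead-coupled RGS16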
RGS4-Gao confirm = modulators of RGS4-Galphao protein binding, confirmation, biochemical, single concentration, multiplexed bead flow cytometry; AID 1840, 2009; shares compounds with RGS16-Gao HTS; binding response (% of control), % at 10 µM; actives 4% (n = 1,700); actives lie on both sides; in the data active means binding response below about 74% or above about 130%; inactive means in between
RGS19-Gao single = regulators of RGS19-Galphao binding, confirmation, biochemical, single point, multiplexed bead flow cytometry; shares compounds with RGS16-Gao HTS; bead-based flow cytometry RGS19-Galphao binding; actives lie on both sides; response (percent of control binding), % at 10 µM; actives 5% (n = 1,700); in the data active means response below about 50% or above about 160%; inactive means in between;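 further: 100% = no compound control and 0% = blank background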
An asterisk follows results filed as active; ? = inconclusive; . = no result shown; [ ] = another dose, or the depositor's remark. Unless noted, how the calls were made is not given here.

SMILES | Avidin fluor | RGS16-Gao HTS | RGS8-Gao | GSH fluor | RGS7-Gao | RGS4-Gao reg | RGS4-Gao HTS | Avidin counter | RGS8-Gao confirm | RGS7-Gao single | RGS16-Gao single | RGS4-Gao confirm | RGS19-Gao single
Cc1[nH]cnc1CSCCN | 6 | 93 | 91 | 6 | 90 | 89 | . | . | . | . | . | . | .
COc1nc(N)c(S(=O)(=O)c2ccccc2)cc1C#N | 8 | 407 | 145*[activator] | 49 | 117 | 124 | 124* | -1 | 103 | 98 | 108 | 100 | 118
Cc1ccc(Cl)cc1NC(=S)N/N=C/c1cccc2ccccc12 | 5 | 100 | 99 | . | ? | 99 | . | . | . | . | . | . | .
COc1ccc(C2=NN(C(=S)Nc3ccccc3)C(c3ccccc3)C2)cc1 (stereo unspecified) | 12 | 385*[activator] | 134 | 11 | 118 | 117 | 117* | 0 | 106 | 102 | 109 | 105 | 118
CCOC(=O)N1CCN(CC(=O)Nc2c(C(=O)OC)[nH]c3ccccc23)CC1 | 106* | 103 | 98 | 18 | 175*[activator] | 124 | 124* | 0 | 106 | 99 | 110 | 107 | 100
COc1c(F)c(F)c(C(=O)Nc2ccc(N3CCN(Cc4ccccc4)CC3)cc2)c(F)c1F | 6 | 449 | 175*[activator] | 10 | 128 | 141 | 141* | -1 | 98 | 100 | 99 | 99 | 103
CCN(CC)CC(=O)n1c2c(c3ccccc31)CCCC2 | 7 | -100* | 71 | 9 | 78 | 81 | 81* | 0 | 101 | 102 | 105 | 100 | 92
CN(CCC#N)C(=O)COC(=O)c1cccnc1Nc1ccccc1F | 24 | 110 | 107 | 11 | 105 | 104 | . | . | . | . | . | . | .

Bioassay records as filed in PubChem BioAssay.
